In the supplement of paper PMC10849652:
The full data set covers some 8,800 targets. This sample favours those with a hit. About 0.5% of all pairs of compound and target were hits.

Legend:
Assay in all cases: log2 fold change, soluble protein after heating vs DMSO (PISA); higher = thermal stabilisation; K562 lysate, 10 uM; active = over 0.2 and 3.5 SD of the protein, either way, in both replicates (recomputed)
[1] = compound: C=CC(=O)N1CCC[C@@H](n2nc(-c3ccc(Oc4ccccc4)cc3)c3c(N)ncnc32)C1 [ibrutinib]
Method in brief: (§1)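 A 30 min treatment with 10 μM compound was applied to crude K562 extract at 1 mg/mL protein in PBS pH 7.4 with 1 mM MgCl2. Heating for 3 min spanned 48°C-58°C, after which aliquots were pooled, adjusted to 0.5% NP-40 at 4°C and spun at 21,000xg for 90 min. TMTpro 16plex LC-MS/MS of the supernatant, with channel sums equalised, gave values recorded as log-two fold change in thermal stability against solvent controls, from duplicates.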

[2] = compound: CC(=O)c1cnc2ccc(-c3cc(Cl)c(O)c(Cl)c3)nc2c1N[C@H]1CC[C@H](CN(C)C)CC1
Method in brief: as §1

[3] = compound: CC(C)(C)Cn1c(N)nc2ccc(-c3[nH]c(C(C)(C)C)nc3-c3ccc(F)cc3)nc21 [ralimetinib]
Method in brief: as §1

[4] = compound: CC(C)(O)CC(=O)NCCn1ccc2ncnc(Nc3ccc(Oc4cccc(C(F)(F)F)c4)c(Cl)c3)c21
Method in brief: as §1

[5] = compound: CC(C)C1=C2N=C(C=C(N2N=C1)NCC3=CC=CC=C3)NCCCCCCN
Method in brief: as §1

[6] = compound: CC1=C(C(CC(=O)N1)C2=CC=C(C=C2)C(F)(F)F)C(=O)NC3=C(C=C4C(=C3)C=NN4)F
Method in brief: as §1

[7] = compound: CC1=C(C2=C(C=C1)C(=O)C3=CC=CC=C3N2CCCN)C
Method in brief: as §1

[8] = compound: CC1=C(C=C(C=C1)NC(=O)C2=CC(=CC=C2)C(C)(C)C#N)NC3=CC4=C(C=C3)N=CN(C4=O)C
Method in brief: as §1

[9] = compound: CC1=C(C=C(C=C1)NC(=O)C2=CC(=CC=C2)N(C)C)NC(=O)C3=CC=C(C=C3)O
Method in brief: as §1

[10] = compound: CC1=CC=C(C=C1)SC2=C3C=C(SC3=CN=C2)C(=O)N
Method in brief: as §1

[11] = compound: CCCS(=O)(=O)Nc1ccc(F)c(C(=O)c2c[nH]c3ncc(-c4ccc(Cl)cc4)cc23)c1F [vemurafenib]
Method in brief: as §1

[12] = compound: CCCS(=O)(=O)Nc1ccc(F)c(C(=O)c2c[nH]c3ncc(Cl)cc23)c1F
Method in brief: as §1

[13] = compound: CCN(CCCOc1ccc2c(Nc3cc(CC(=O)Nc4cccc(F)c4)[nH]n3)ncnc2c1)CCOP(=O)(O)O [barasertib]
Method in brief: as §1

[14] = compound: CC[C@@H]1C(=O)N(C)c2cnc(Nc3ccc(C(=O)NC4CCN(C)CC4)cc3OC)nc2N1C1CCCC1
Method in brief: as §1

[15] = compound: CC[C@@H]1C(=O)N(C)c2cnc(Nc3ccc(C(=O)N[C@H]4CC[C@H](N5CCN(CC6CC6)CC5)CC4)cc3OC)nc2N1C(C)C [volasertib]
Method in brief: as §1

[16] = compound: CCn1c(C(=O)N(C2CC2)C2CC2)cc2c3c(ncn3C)c(Nc3cc(C)n(C)n3)nc21
Method in brief: as §1

[17] = compound: CCn1cc(-c2ccnc3[nH]c(-c4cccc(CN(C)C)c4)cc23)c(-c2ccc(NC(=O)N(C)C)cc2)n1
Method in brief: as §1

[18] = compound: CN1CCC(CNc2ccc3ncc(-c4cccc(OC(F)(F)F)c4)n3n2)CC1
Method in brief: as §1

[19] = compound: CN1CCN(CCOc2cc(OC3CCOCC3)c3c(Nc4c(Cl)ccc5c4OCO5)ncnc3c2)CC1 [saracatinib]
Method in brief: as §1

[20] = compound: CN1CCN(c2nc(C3=C(c4c[nH]c5ccccc45)C(=O)NC3=O)c3ccccc3n2)CC1 [sotrastaurin]
Method in brief: as §1

UniProt Q8TAG9, sequence (Q8TAG9 whole entry, looked up): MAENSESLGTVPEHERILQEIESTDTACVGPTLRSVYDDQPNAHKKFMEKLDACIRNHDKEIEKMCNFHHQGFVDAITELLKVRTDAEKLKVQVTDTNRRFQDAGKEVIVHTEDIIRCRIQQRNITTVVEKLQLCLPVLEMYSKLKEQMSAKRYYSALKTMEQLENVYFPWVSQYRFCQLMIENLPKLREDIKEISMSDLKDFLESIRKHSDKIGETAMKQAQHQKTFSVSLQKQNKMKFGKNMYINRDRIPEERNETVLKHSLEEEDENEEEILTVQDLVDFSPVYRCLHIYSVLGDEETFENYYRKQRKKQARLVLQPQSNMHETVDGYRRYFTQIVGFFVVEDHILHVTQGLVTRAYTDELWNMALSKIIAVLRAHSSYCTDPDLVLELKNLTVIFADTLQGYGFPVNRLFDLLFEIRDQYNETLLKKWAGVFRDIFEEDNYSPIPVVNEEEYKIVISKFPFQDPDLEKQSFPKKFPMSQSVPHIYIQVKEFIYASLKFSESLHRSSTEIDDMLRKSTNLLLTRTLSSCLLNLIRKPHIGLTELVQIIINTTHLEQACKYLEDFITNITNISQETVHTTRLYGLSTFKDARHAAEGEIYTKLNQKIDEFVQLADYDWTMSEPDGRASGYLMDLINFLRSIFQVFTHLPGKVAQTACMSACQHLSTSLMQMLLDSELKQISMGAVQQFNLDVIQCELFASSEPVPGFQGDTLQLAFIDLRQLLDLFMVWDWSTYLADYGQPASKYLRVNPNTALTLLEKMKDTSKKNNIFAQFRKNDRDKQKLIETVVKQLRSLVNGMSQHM
UniProt Q9UJ14, sequence (Q9UJ14 whole entry, looked up): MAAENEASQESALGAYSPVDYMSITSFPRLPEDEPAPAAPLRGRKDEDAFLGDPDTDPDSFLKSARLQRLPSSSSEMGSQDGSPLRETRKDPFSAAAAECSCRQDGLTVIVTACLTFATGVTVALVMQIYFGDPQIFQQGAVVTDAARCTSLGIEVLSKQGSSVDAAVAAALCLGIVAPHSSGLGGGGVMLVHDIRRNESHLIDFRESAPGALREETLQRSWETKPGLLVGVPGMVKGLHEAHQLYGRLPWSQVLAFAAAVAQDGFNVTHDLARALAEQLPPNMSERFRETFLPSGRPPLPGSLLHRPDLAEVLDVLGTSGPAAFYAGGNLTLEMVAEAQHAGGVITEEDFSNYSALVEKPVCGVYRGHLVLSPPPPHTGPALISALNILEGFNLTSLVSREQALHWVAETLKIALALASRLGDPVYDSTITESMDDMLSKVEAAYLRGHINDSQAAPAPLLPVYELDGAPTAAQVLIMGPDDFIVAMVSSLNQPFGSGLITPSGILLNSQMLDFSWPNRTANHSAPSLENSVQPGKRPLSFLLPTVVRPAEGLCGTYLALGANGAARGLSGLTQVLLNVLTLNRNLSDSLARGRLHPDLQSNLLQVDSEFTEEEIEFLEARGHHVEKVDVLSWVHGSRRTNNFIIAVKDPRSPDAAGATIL
UniProt Q9UET6, sequence (Q9UET6 whole entry, looked up): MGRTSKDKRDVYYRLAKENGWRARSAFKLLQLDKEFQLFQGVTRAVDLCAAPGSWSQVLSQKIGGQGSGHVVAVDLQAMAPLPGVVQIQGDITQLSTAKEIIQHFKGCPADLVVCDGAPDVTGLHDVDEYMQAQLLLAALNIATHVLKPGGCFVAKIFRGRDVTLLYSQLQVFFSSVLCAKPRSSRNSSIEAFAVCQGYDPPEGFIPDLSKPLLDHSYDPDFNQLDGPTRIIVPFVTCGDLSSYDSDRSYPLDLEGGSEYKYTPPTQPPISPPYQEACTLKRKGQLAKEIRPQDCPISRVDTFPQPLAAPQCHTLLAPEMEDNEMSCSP
UniProt Q9GZT9, sequence (Q9GZT9 whole entry, looked up): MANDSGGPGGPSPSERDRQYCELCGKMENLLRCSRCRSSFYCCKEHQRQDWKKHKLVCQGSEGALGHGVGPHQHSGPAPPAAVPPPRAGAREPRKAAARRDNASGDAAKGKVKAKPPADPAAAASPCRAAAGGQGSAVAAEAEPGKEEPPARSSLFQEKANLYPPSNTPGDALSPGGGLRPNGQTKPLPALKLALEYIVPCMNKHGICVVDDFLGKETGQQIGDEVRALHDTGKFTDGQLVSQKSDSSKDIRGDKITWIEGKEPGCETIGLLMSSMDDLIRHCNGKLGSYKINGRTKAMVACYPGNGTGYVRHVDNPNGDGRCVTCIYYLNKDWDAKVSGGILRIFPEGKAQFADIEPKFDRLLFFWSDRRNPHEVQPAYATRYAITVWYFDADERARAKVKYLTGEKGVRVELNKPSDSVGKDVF
UniProt P07814, sequence (P07814 whole entry, looked up): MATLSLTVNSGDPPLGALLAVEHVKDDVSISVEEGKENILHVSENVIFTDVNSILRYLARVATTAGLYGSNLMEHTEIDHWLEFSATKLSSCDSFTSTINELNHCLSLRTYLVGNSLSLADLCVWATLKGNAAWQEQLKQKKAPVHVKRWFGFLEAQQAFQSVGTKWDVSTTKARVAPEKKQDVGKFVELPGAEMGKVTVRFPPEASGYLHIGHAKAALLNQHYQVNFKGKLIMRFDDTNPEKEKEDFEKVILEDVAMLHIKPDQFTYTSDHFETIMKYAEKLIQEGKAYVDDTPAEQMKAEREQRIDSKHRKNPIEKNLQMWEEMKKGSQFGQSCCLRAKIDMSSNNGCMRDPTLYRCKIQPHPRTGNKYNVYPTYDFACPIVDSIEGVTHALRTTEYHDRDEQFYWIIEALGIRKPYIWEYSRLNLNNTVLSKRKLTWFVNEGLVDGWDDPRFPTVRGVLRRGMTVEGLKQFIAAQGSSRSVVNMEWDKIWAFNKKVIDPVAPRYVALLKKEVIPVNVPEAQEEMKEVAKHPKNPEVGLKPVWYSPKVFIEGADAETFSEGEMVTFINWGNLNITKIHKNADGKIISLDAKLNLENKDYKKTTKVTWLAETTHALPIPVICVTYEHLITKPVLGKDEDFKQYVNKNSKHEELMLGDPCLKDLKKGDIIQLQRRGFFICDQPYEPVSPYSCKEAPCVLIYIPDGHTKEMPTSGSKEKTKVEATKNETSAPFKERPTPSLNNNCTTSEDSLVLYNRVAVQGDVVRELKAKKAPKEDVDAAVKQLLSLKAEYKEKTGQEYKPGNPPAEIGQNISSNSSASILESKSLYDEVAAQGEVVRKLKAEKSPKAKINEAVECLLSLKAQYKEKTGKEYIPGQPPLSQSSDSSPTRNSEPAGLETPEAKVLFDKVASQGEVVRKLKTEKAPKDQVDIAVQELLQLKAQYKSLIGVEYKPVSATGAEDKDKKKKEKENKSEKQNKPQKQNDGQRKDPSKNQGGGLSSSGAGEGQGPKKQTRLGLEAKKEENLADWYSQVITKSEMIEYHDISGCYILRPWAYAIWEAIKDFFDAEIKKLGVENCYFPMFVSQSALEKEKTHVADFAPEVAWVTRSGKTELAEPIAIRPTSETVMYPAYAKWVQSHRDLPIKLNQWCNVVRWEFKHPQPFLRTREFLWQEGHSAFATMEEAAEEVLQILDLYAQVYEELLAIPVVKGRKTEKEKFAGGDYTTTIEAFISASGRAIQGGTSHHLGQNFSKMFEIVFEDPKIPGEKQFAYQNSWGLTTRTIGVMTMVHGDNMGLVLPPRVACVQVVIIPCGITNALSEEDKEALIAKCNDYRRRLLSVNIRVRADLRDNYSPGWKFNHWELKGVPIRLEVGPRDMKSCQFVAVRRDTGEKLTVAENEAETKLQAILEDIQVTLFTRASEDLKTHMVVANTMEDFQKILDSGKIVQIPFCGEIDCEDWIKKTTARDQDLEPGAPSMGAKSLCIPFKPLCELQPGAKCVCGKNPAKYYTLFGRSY
UniProt A6NHQ2, sequence (A6NHQ2 whole entry, looked up): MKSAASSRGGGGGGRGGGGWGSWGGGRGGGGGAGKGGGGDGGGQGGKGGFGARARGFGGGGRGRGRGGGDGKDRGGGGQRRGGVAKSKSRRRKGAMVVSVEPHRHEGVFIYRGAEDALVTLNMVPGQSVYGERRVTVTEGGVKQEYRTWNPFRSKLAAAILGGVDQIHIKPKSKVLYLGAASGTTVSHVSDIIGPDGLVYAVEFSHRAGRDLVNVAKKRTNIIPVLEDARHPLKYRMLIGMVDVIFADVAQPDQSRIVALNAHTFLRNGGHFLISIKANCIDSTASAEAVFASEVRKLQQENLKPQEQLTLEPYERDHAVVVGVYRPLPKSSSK
UniProt O94905, sequence (O94905 whole entry, looked up): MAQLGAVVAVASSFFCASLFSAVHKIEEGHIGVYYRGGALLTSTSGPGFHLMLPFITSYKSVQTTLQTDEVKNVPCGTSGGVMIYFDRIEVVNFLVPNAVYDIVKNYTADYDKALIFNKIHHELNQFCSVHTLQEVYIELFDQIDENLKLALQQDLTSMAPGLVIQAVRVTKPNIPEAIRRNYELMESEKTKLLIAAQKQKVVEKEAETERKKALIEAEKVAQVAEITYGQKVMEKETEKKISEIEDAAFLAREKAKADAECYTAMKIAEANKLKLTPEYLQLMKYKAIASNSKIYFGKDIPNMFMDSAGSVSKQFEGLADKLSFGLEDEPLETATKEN
UniProt O95718, sequence (O95718 whole entry, looked up): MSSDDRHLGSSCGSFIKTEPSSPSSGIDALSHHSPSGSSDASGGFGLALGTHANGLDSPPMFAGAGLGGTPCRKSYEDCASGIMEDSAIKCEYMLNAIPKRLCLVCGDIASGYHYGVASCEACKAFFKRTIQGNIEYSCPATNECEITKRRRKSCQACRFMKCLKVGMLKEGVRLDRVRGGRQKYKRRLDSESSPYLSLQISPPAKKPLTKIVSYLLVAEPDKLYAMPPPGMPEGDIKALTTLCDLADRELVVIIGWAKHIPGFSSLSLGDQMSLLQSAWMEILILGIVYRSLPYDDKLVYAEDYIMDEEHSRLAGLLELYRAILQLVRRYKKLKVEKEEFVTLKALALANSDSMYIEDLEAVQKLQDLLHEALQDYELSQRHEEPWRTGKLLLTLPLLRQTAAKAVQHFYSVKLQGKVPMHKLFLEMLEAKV

Target	log2 fold change [1]	log2 fold change [2]	log2 fold change [3]	log2 fold change [4]	log2 fold change [5]	log2 fold change [6]	log2 fold change [7]	log2 fold change [8]	log2 fold change [9]	log2 fold change [10]	log2 fold change [11]	log2 fold change [12]	log2 fold change [13]	log2 fold change [14]	log2 fold change [15]	log2 fold change [16]	log2 fold change [17]	log2 fold change [18]	log2 fold change [19]	log2 fold change [20]
EGLN1 (UniProt Q9GZT9)	-0.041 (inactive)	0.007 (inactive)	0.01 (inactive)	0.072 (inactive)	0.029 (inactive)	0.013 (inactive)	-0.029 (inactive)	0.013 (inactive)	0.029 (inactive)	0.038 (inactive)	-0.052 (inactive)	-0.041 (inactive)	-0.025 (inactive)	-0.078 (inactive)	-0.076 (inactive)	0.007 (inactive)	0.019 (inactive)	-0.001 (inactive)	0.029 (inactive)	0.034 (inactive)
EIF2B4 (UniProt Q9UI10)	-0.01 (inactive)	0.05 (inactive)	-0.033 (inactive)	-0.062 (inactive)	0.013 (inactive)	0.009 (inactive)	-0.109 (inactive)	-0.044 (inactive)	0.005 (inactive)	-0.038 (inactive)	-0.064 (inactive)	0.026 (inactive)	0.006 (inactive)	0.04 (inactive)	-0.032 (inactive)	0.048 (inactive)			0.042 (inactive)	0.047 (inactive)
ERBIN isoform 8 (UniProt Q96RT1)	0.029 (inactive)	-0.011 (inactive)	-0.003 (inactive)	0.01 (inactive)	-0.003 (inactive)	-0.037 (inactive)	0.012 (inactive)	-0.007 (inactive)	0.019 (inactive)	-0.01 (inactive)	0.038 (inactive)	0.015 (inactive)	-0.004 (inactive)	0.068 (inactive)	-0.013 (inactive)	0.338 (active)	-0.028 (inactive)	0.1 (inactive)	-0.001 (inactive)	0.032 (inactive)
GAA (UniProt P10253)	0.013 (inactive)	-0.011 (inactive)	0.054 (inactive)	-0.133 (inactive)	0.009 (inactive)	0.142 (inactive)		0.028 (inactive)	0.036 (inactive)	-0.084 (inactive)	0.068 (inactive)	-0.101 (inactive)	-0.063 (inactive)	-0.006 (inactive)	0.015 (inactive)	-0.021 (inactive)	0.122 (inactive)	0.027 (inactive)		-0.039 (inactive)
FECH isoform 2 (UniProt P22830)	0.091 (inactive)	0.104 (inactive)	-0.034 (inactive)	0.504 (inactive)	0.327 (inactive)	-0.263 (inactive)	0.287 (inactive)	0.748 (inactive)	0.028 (inactive)	-1.11 (active)	0.363 (inactive)	-0.891 (active)	-0.082 (inactive)	0.477 (inactive)	0.078 (inactive)	-0.03 (inactive)	0.128 (inactive)	0.699 (inactive)	-0.287 (inactive)	0.014 (inactive)
FMNL1 isoform 3 (UniProt O95466)	0.043 (inactive)	-0.002 (inactive)	0.038 (inactive)	-0.02 (inactive)	0.023 (inactive)	0.099 (inactive)	0.03 (inactive)	0.073 (inactive)	0.015 (inactive)	0.001 (inactive)	0.022 (inactive)	-0.008 (inactive)	-0.002 (inactive)	0.028 (inactive)	-0.088 (inactive)	-0.035 (inactive)	0.026 (inactive)	-0.032 (inactive)	0.007 (inactive)	-0.006 (inactive)
GGT7 (UniProt Q9UJ14)	0.019 (inactive)	0.004 (inactive)	-0.07 (inactive)	-0.106 (inactive)	-0.05 (inactive)	0.003 (inactive)	-0.066 (inactive)	-0.032 (inactive)	0.035 (inactive)	0.017 (inactive)	0.003 (inactive)	0.029 (inactive)	0.007 (inactive)	0.037 (inactive)	-0.014 (inactive)	-0.014 (inactive)	-0.003 (inactive)	0.027 (inactive)	0.097 (inactive)	0.032 (inactive)
EXOC6 (UniProt Q8TAG9)	0 (inactive)	0.072 (inactive)	0.034 (inactive)	-0.018 (inactive)	-0.049 (inactive)	0.048 (inactive)	0.049 (inactive)	-0.022 (inactive)	0.042 (inactive)	0.01 (inactive)	-0.041 (inactive)	0.033 (inactive)	0.032 (inactive)	-0.033 (inactive)	-0.047 (inactive)	0.032 (inactive)	-0.05 (inactive)	-0.075 (inactive)	0.018 (inactive)	0.06 (inactive)
EPRS (UniProt P07814)	-0.018 (inactive)	0.002 (inactive)	0.01 (inactive)	0.026 (inactive)	0.02 (inactive)	-0.014 (inactive)	0.02 (inactive)	-0.004 (inactive)	0.046 (inactive)	0.019 (inactive)	0.01 (inactive)	-0.001 (inactive)	0.001 (inactive)	-0.077 (inactive)	-0.068 (inactive)	0.024 (inactive)	-0.025 (inactive)	-0.035 (inactive)	0.014 (inactive)	0.02 (inactive)
ERLIN2 (UniProt O94905)	0.033 (inactive)	-0.028 (inactive)	0.026 (inactive)	-0.023 (inactive)	-0.023 (inactive)	-0.012 (inactive)	-0.031 (inactive)	-0.016 (inactive)	0.066 (inactive)	-0.014 (inactive)	-0.003 (inactive)	0.012 (inactive)	0.021 (inactive)	0.05 (inactive)	-0.029 (inactive)	0.012 (inactive)	0.384 (active)	-0.135 (inactive)	0.008 (inactive)	-0.008 (inactive)
FBLL1 (UniProt A6NHQ2)	-0.042 (inactive)	-0.031 (inactive)	0.029 (inactive)	-0.056 (inactive)	-0.014 (inactive)	0.001 (inactive)	-0.121 (inactive)	0.006 (inactive)	0.049 (inactive)	-0.018 (inactive)	0.081 (inactive)	0.019 (inactive)	0.107 (inactive)	0.003 (inactive)	-0.041 (inactive)	-0.014 (inactive)	-0.307 (active)	0.046 (inactive)	-0.075 (inactive)	0.056 (inactive)
GCA (UniProt P28676)		-0.134 (inactive)			0.191 (inactive)	0.173 (inactive)				0.123 (inactive)		0.124 (inactive)			-0.048 (inactive)		-0.139 (inactive)	0.168 (inactive)		
ESRRB isoform 1 (UniProt O95718)	-0.047 (inactive)		0.035 (inactive)	-0.087 (inactive)	-0.187 (inactive)				0.053 (inactive)				-0.004 (inactive)			-0.118 (inactive)	0.242 (inactive)	-0.127 (inactive)		
FOXL2 (UniProt P58012)	-0.074 (inactive)	-0.065 (inactive)	0.264 (inactive)	-0.095 (inactive)	0.161 (inactive)		-0.023 (inactive)		0.02 (inactive)	-0.035 (inactive)		0.026 (inactive)	0.051 (inactive)	0.01 (inactive)	0.046 (inactive)	0.174 (inactive)			-0.038 (inactive)	
GC isoform 3 (UniProt P02774)			0.051 (inactive)	-0.559 (active)			-0.148 (inactive)	-0.087 (inactive)	-0.101 (inactive)		-0.008 (inactive)			0.022 (inactive)		-0.27 (inactive)	0.146 (inactive)	-0.12 (inactive)	-0.02 (inactive)	0.043 (inactive)
FYN (UniProt P06241)	0.79 (active)	0.046 (inactive)	0.09 (inactive)	-0.13 (inactive)	0.003 (inactive)		-0.042 (inactive)	-0.069 (inactive)	0.052 (inactive)	0.021 (inactive)	-0.036 (inactive)	-0.01 (inactive)	0.065 (inactive)	-0.351 (inactive)	0.046 (inactive)	0.033 (inactive)	0.048 (inactive)	0.22 (inactive)		0.023 (inactive)
FTSJ1 isoform 2 (UniProt Q9UET6)		0.026 (inactive)								0.001 (inactive)	-0.164 (inactive)	0.021 (inactive)		-0.024 (inactive)	0.013 (inactive)		-0.019 (inactive)	0.047 (inactive)		
